Shown are actives, neighbours in structure and some others; about 1.2% of the full set was active somewhere.
Six1-Eya2 blk: Six1/Eya2 interaction inhibition. Q15475+O00167. AlphaScreen GST-Six1/His-Eya2 binding, biochemical; stronger effect = lower value. activity change, % (concentration not given with the values). 360,000 compounds, 0.56% hits. AID 651725
Target sequence (O00167 whole entry, looked up): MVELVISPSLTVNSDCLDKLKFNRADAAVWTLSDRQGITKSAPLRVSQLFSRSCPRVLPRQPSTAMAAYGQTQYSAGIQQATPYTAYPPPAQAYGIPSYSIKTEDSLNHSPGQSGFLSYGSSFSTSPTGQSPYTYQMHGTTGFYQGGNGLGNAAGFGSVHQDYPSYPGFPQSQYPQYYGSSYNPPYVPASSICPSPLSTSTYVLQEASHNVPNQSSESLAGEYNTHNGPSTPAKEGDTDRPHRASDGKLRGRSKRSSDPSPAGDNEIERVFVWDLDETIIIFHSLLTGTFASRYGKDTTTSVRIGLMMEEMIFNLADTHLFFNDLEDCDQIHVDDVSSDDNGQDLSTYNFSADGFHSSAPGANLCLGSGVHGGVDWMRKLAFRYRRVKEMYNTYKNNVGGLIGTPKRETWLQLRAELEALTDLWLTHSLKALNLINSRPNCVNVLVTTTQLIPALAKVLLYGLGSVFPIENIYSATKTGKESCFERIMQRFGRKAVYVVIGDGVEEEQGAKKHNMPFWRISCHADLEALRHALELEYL
Target sequence (Q15475 whole entry, looked up): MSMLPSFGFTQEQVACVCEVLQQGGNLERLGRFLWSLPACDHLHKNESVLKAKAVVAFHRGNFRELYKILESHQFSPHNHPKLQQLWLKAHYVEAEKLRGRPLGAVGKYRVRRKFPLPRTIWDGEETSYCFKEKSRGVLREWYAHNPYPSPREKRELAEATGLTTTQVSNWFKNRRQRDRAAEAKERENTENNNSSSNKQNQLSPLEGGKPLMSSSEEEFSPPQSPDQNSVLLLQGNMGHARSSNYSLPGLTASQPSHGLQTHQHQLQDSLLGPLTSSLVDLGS
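Compounds are tested against tagged Six1 and Eya2 proteins bridged by glutathione donor and nickel acceptor beads; after a one-hour incubation at 37 °C without light, AlphaScreen emission is recorded.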
Akt phos inh: blocks phosphorylation of Akt | Neuro2A IGF-stimulated pAkt S473 HTRF, 20 min; stronger effect = lower value | activity change, % for hits at 50 µM | 360,000 compounds, 0.32% hits | AID 651550; in the data active = activity change below about -80%; inconclusive = mostly about -51% to -80%
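Neuro2A cells in DMEM with 0.5% FBS, overnight at 37 deg C, given compound at single 50 µM final, then IGF (6 nM final) for 20 min at 37 deg C. Lysed; phospho-Akt Ser473 by HTRF after 24 h, 665/615 ratio.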
CtBP-E1A blk: CtBP/E1A binding inhibition | 340,000 compounds, 0.49% hits | AID 651724 | AlphaScreen GST-E1A/His-CtBP binding, 1536-well; stronger effect = lower value | activity change, % (no concentration beside the values)
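In 5 uL wells, 23 nL compound meets equimolar GST-E1A and His-CtBP (5X stock 125 nM each) for 2 h, 37 °C. Beads (5X, 50 ug/mL) then 1 h, 37 °C, dark.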
CCT chaperon mod: changes cytosolic chaperonin activity; AID 651819; 360,000 compounds, 0.3% hits; purified chaperonin ATPase assay, HTRF ADP detection, 30 min; activity change, % (concentration not given with the values), hits read low; in the data active = activity change below about -30%
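ATPase activity: ADP formed was measured by HTRF Transcreener (665/615 nm ratio) after 30 min at 37 deg C with 10 uM ATP. Compounds screened at one 76 uM concentration against 40 or 20 nM TRiC in Tris pH 7.4/KCl/MgCl2/DTT buffer.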
The depositor's hits bear a star; i = inactive; ? = inconclusive; . = not tested or not shown. Rule as the data show it, unless noted: active = activity change below about -65%; inconclusive = mostly about -30% to -63%; inactive = weaker than that. % is scaled to controls: 0 for no effect and ±100 for the full control effect.

SMILES	Six1-Eya2 blk	Akt phos inh	CtBP-E1A blk	CCT chaperon mod
Cc1ccc(S(=O)(=O)NC(=O)NN2CCCCCC2)cc1	-11	i	-9	-1
COc1ccc(-c2nc3ccc(N4CCCC4)cc3c(=O)[nH]2)cc1OC	-11	i	-5	-79*
COc1ccc(C2CC(c3cccs3)=NN2C(=O)CSc2nc(=O)n3ccc(C)cc3n2)cc1 (stereo not given)	-17	i	0	-46*
CC12CCC(C/C1=N\OC(=O)c1ccc(F)cc1)C2(C)C (stereo not given)	7	-96%*	8	1
Cc1ncc(N=Nc2ccc(F)cc2)c(-c2ccc(Cl)cc2)n1	-11	-118%*	-4	0
CCCC(=O)N1CCC1(C)C(=O)Nc1ccc(OC(F)F)cc1 (stereo not given)	9	i	7	-2
O=C(Nc1nc(-c2ccc(S(=O)(=O)N3CCCC3)cc2)cs1)c1ccco1	-69*	i	-85*	-1
CC(C)C(=O)NC(c1cccs1)c1cc([N+](=O)[O-])c2cccnc2c1O (stereo not given)	-97*	i	-91*	2
Cc1c(NC(=O)c2cccc(NC(=O)Cc3ccc(F)cc3)c2)c(=O)n(-c2ccccc2)n1C	-1	i	-5	-2
COc1ccccc1C=NNc1ccc([N+](=O)[O-])cn1	2	i	7	0
NC(CCc1ccccc1)c1csc(Nc2ccccn2)n1 (stereo not given)	-73*	i	-83*	0
CCN(CC)c1ccc(N=Nc2ncn[nH]2)cc1	-69*	i	-74*	-1
COc1ccc(-c2nnc(NC(=O)C(C)C)o2)cc1	-7	i	-6	-39*
COc1ccc(C(=O)N/N=C/c2cccc3cccnc23)cc1	-90*	.	-93*	0
Cc1cccc(NC(=O)C2CCCN(C(=O)Nc3ccccc3)C2)c1C (stereo not given)	-3	-110%*	0	1
O=C(Nc1ccccc1C(=O)Nc1ccccc1C(=O)O)c1ccccc1	-81*	i	-67*	-3
CC(C)(C)NC(=O)CN(C(=O)c1csnn1)c1cccc2c1CCCC2	4	i	2	-1
O=C(CN1C(=O)NC2NC(=O)NC21)N/N=C/c1ccccc1O (stereo not given)	-91*	i	-90*	2
O=C(NC(=S)Nc1ccc2cn[nH]c2c1)c1ccccc1	-3	i	4	-2
Cc1ccc2nc(Cl)c(C3CC(c4ccco4)=NN3C(=O)CCCC(=O)O)cc2c1 (stereo not given)	-25	i	-5	-109*
O=C(N/N=C/c1ccccc1O)c1cccc(C(F)(F)F)c1	-79*	i	-81*	0
O=c1nc(N/N=C/c2c[nH]c3ccccc23)cn[nH]1	-78*	i	-86*	-3
CCOC(=O)C1CCCN(C(=O)c2cccc(NC(=O)C(CC)CC)c2)C1 (stereo not given)	-17	i	-5	-1
CSCC(=O)N1CCC(CCC(=O)NC2CC2)CC1	7	.	.	-53*
S=c1sscc1-c1ccccc1	-70*	i	-81*	-1
SMILES	Six1-Eya2 blk	Akt phos inh	CtBP-E1A blk	CCT chaperon mod
O=C(CCCc1ccccc1)NCCS(=O)(=O)N1CCN(c2ccccc2)CC1	-4	i	12	-4
Cc1cc2nc3c(=O)[nH]c(=O)[nH]c3nc2c([N+](=O)[O-])c1N	-84*	i	-82*	-1
C(=N\Nc1nn2cnnc2c2ccccc12)/c1ccco1	-72*	i	-3	-1
Cc1ccc(S(=O)(=O)N(CC(=O)NCC2CCCO2)C2CCCCC2)cc1 (stereo not given)	6	i	3	-1
O=C(CN1CCCCC1)NC(=O)NC1CCCC1	5	i	.	-3
CCOc1cc(/C=N/Nc2nn3cnnc3c3ccccc23)ccc1O	-88*	i	-67*	1
COc1ccc(OC)c(NC(=O)Cn2c(CCC(=O)O)ccc2-c2ccccc2)c1	-2	i	-2	0
COc1ccccc1N1CN(S(=O)(=O)c2ccc(C)cc2)c2nc3ccccc3nc21	1	i	-4	0
Cc1ccc(C(NC(=O)C(C)C)c2cc([N+](=O)[O-])c3cccnc3c2O)cc1 (stereo not given)	-88*	i	-96*	2
Clc1ccc(COc2ccccn2)cc1Cl	0	-123%*	-11	-1
COc1ccc(CCNC(=O)c2cc3c(=O)n4ccccc4nc3n(Cc3ccco3)c2=N)cc1OC	-9	.	.	2
c1ccc(CSc2nc3ncccn3n2)cc1	7	i	7	3
CN(C(=O)C1CCCN(c2ncnc3c2nc2n3CCCCC2)C1)c1cccc(Cl)c1 (stereo not given)	-6	i	-2	2
CC(C)C(=O)NC(c1cccc([N+](=O)[O-])c1)c1ccc2cccnc2c1O (stereo not given)	-94*	i	-2	0
Cc1cccc(-n2c(SCCC(=O)O)nnc2-c2cccs2)c1C	4	-115%*	0	-2
COCCNC(=O)C1Cc2c(-c3cccc(NC(C)=O)c3)ccnc2O1 (stereo not given)	2	i	4	0
COc1cccc(NC(=O)CSc2nn3c(=O)c(C)nnc3s2)c1	-77*	i	-99*	1
COc1ccccc1N1CCN(S(=O)(=O)c2cc(-c3cc(C)no3)ccc2C(C)C)CC1	-29	i	?	-3
CCOC(=O)[C@]12CCC=C1N(CCC1=CCCCC1)C(=O)[C@H](CC(=O)NCCCCc1ccccc1)C2	2	i	3	1
O=C(CSc1n[nH]c(-c2ccncc2)n1)Nc1ccc(F)cc1	1	i	0	-1
CCOC(=O)CSc1nc(C)c(CC)c(C)c1C(N)=O	14	i	.	-62*
Cc1ccccc1C(=O)Nc1cccc(C(=O)N/N=C/c2cc(Cl)cc([N+](=O)[O-])c2O)c1	?	i	-73*	1
CC(C)C1C(=O)N(Cc2cn(CC3CCCCC3)nn2)CCS(=O)(=O)N1Cc1ccc(-c2ccc(Cl)nc2)cc1 (stereo not given)	-3	i	-15	0
O=C(NC1CCSC1)c1cccc(Cl)c1 (stereo not given)	9	i	0	4
O=C(CNS(=O)(=O)c1ccc(F)cc1)N1CCCC1	0	i	-2	-6
SMILES	Six1-Eya2 blk	Akt phos inh	CtBP-E1A blk	CCT chaperon mod
Cc1ccc(Cn2cc(CCC(=O)O)c3ccccc32)cc1	3	i	-65*	0
COc1cc(OC)nc(Nc2nc(C(N)c3ccccc3)cs2)n1 (stereo not given)	?	i	?	-4
Cc1ccc(NC2=C(NC(=O)c3ccccc3)C(=O)c3ccccc3C2=O)cc1Cl	-66*	i	0	1
Nc1ccc(O)c2c1C(=O)c1ccccc1C2=O	-85*	i	-86*	-7
Cc1nc(SCC(=O)NC(C)c2ccccc2)c2oc3ccccc3c2n1 (stereo not given)	-1	i	-1	0
COc1cc(/C=N/NC(=O)c2ccc(Cl)c(S(N)(=O)=O)c2)ccc1OCC(N)=O	-20	i	-28	-2
O=[N+]([O-])c1ccccc1Nc1ccccc1[N+](=O)[O-]	-25	i	2	-1
Cc1nc2c(OCc3ccccc3)cccn2c1N(C)C(=O)C1CCCCC1	3	i	-6	0
